Where “and” joins values, the source holds several entries; their conditions need not be identical. Identical values can stand only once. Inconclusive results are not listed. Calls of active or inactive are those of the source. Unless noted, calls follow the shape of the dose curve; as a rule, active = well fitted curve in the direction sought with a large enough effect in the repeat runs; inconclusive = weak or mixed curves; inactive = no such curve, though single readings can be large; an effect the other way counts as inactive or inconclusive.
Legend:
[1] = qHTS assay to identify small molecule agonists of the progesterone receptor (PR) signaling pathway - cell viability counter screen (AID 1346799; calls by dose curve; also: nearly all actives have a fitted effect of over 45% in size; also: potency is read from the fitted curve at half-maximal effect)
Summary of the method: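 Here, 3,000 PR-UAS-bla HEK293T cells per well were treated with compounds for 16 hr after a 6 hr preincubation at 37C and 5% CO2; cell viability is the CellTiter-Glo luminescence signal.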

[2] = qHTS assay to identify small molecule antagonists of the TGF-beta/Smad signaling pathway - cell viability counter screen (AID 1346824); also: nearly all actives have a fitted effect of over 50% in size; also: potency is read from the fitted curve at half-maximal effect
Summary of the method: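 SBE-bla HEK 293T cells, incubated overnight, then compound plus 0.25 ng/mL TGF-beta1 (stock added) for 5 hr at 37 C. Viability was read in the same wells by CellTiter-Glo luminescence after 30 min at room temperature.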

[3] = qHTS assay to identify small molecule agonists of the TGF-beta/Smad signaling pathway - cell viability counter screen (AID 1346829); also: nearly all actives have a fitted effect of over 45% in size; also: potency is read from the fitted curve at half-maximal effect
Summary of the method: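 Here the cytotoxicity of library compounds is measured in SBE-bla HEK 293T cells treated for 5 hr, using CellTiter-Glo added to wells already read for the beta-lactamase reporter.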

[4] = qHTS assay to identify small molecule agonists of the TGF-beta/Smad signaling pathway (AID 1346859; active = well fitted activation curve with a large enough effect in the signal ratio in the repeat runs, not every such curve was filed as active; the % refers to the signal ratio; also: series mostly up to about 77 µM)
Summary of the method: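 Each well held 4,000 SBE-bla HEK 293T cells incubated overnight before compound addition; 5 hr later the cleavable FRET substrate went on for 2 hr at room temperature, and fluorescence was read at two emissions.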

[5] = biological target: Thyrotropin-releasing hormone receptor (Homo sapiens) (UniProt P34981); assay: qHTS assay to identify small molecule antagonists of the thyrotropin-releasing hormone receptor (TRHR) signaling pathway (AID 1346877; active = well fitted inhibition curve with a large enough effect in the repeat runs, not every such curve was filed as active; also: series mostly up to about 51 µM)
Summary of the method: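 Cells (TRHR-HEK293) are plated and kept 18 h at 37 °C/5% CO2. A calcium-sensitive dye is added for 2 h, compound follows for 5 min at room temperature, and TRH is then given at 1 nM final.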

[6] = biological target: Thyrotropin-releasing hormone receptor (Homo sapiens) (UniProt P34981); assay: qHTS assay to identify small molecule agonists of the thyrotropin-releasing hormone receptor (TRHR) signaling pathway (AID 1346891; calls by dose curve; also: series mostly up to about 58 µM)
Summary of the method: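 Screening of agonists relied on calcium signalling in HEK293 cells expressing human TRHR: dye loading 2 h at 37 °C preceded compound addition and a 3-min fluorescence time course.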

[7] = Human pregnane X receptor (PXR) small molecule agonists, qHTS cell viability counter screen (AID 1346977); also: nearly all actives have a fitted effect of over 50% in size; also: potency is read from the fitted curve at half-maximal effect
Summary of the method: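 Tox21 qHTS format; PXR-Luc HepG2, 2,000/well, charcoal-stripped FBS 5%. Cpd exposure 24hr. Read: CellTiter-Fluor fluorescence, multiplexed with luciferase.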

[8] = Caspase-3/7 induction in HepG2 cells by small molecules, qHTS assay (AID 1346978); also: nearly all actives have a fitted effect of over 15% in size; also: potency is read from the fitted curve at half-maximal effect
Summary of the method: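 Wild-type HepG2 cells, 2,000/well, settled 5 hr at 37 C and 5% CO2, then compound-treated for 17 hr; caspase-3/7 activity read by luminescent Caspase-Glo 3/7 after 30 min at room temperature.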

[9] = biological target: Nuclear receptor subfamily 1 group I member 2 (Homo sapiens) (UniProt O75469); assay: Human pregnane X receptor (PXR) small molecule agonists, qHTS assay (AID 1346982); also: nearly all actives have a fitted effect of over 35% in size; also: potency is read from the fitted curve at half-maximal effect
Summary of the method: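 Agonist mode qHTS: PXR-Luc HepG2 cells plated 5 hr before DMSO-dissolved compounds were pinned in, cultured 24 hr at 37 C, 5% CO2; ONE-Glo luminescence readout.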

[10] = biological target: Cytochrome P450 2D6 (Homo sapiens) (UniProt P10635); assay: Cytochrome P450 Family 2 Subfamily D Member 6 (CYP2D6) small molecule antagonists: luciferase reporter qHTS assay (AID 1671196); also: nearly all actives have a fitted effect of over 50% in size; also: potency is read from the fitted curve at half-maximal effect
Summary of the method: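 P450-Glo format: CYP2D6 converts a proluciferin substrate to luciferin in an NADPH-driven reaction lasting 1 h at room temperature. Light output, proportional to CYP2D6 activity, reflects interference by test chemicals.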

[11] = biological target: Cytochrome P450 2C19 (Homo sapiens) (UniProt P33261); assay: Cytochrome P450 Family 2 Subfamily C Member 19 (CYP2C19) small molecule antagonists: luciferase reporter qHTS assay (AID 1671197); also: nearly all actives have a fitted effect of over 65% in size; also: potency is read from the fitted curve at half-maximal effect
Summary of the method: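 Light output is proportional to CYP2C19 activity: proluciferin substrate is converted to luciferin, then detected by a luciferin detection reagent that also stops the 1 h, 37C NADPH-driven reaction. Ketoconazole serves as positive control.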

[12] = biological target: Cytochrome P450 2C9 (Homo sapiens) (UniProt P11712); assay: Cytochrome P450 Family 2 Subfamily C Member 9 (CYP2C9) small molecule antagonists: luciferase reporter qHTS assay (AID 1671198); also: nearly all actives have a fitted effect of over 50% in size; also: potency is read from the fitted curve at half-maximal effect
Summary of the method: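 P450-Glo proluciferin substrate with CYP2C9 enzyme; 10 min RT preincubation, then NADPH regeneration 1 h at 37C; luciferin detection reagent 20 min RT, luminescence in relative luminescence units.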

[13] = Caspase-3/7 induction in CHO-K1 cells by small molecules, qHTS cell viability counter screen (AID 1346979); also: nearly all actives have a fitted effect of over 35% in size; also: potency is read from the fitted curve at half-maximal effect
Summary of the method: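 CellTiter-Fluor viability check, qHTS format: wild-type CHO-K1, 16hr compound treatment, 1hr reagent incubation, fluorescence read.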

[14] = Caspase-3/7 induction in CHO-K1 cells by small molecules, qHTS assay (AID 1346980); also: nearly all actives have a fitted effect of over 15% in size
Summary of the method: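 Wild-type CHO-K1 cells exposed to compounds for 17hr at 37 C, 5% CO2. Caspase-3/7 activity then measured by Caspase-Glo 3/7 luminescence after 30min at room temperature.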

[15] = Caspase-3/7 induction in HepG2 cells by small molecules, qHTS cell viability counter screen (AID 1346981); also: nearly all actives have a fitted effect of over 30% in size; also: potency is read from the fitted curve at half-maximal effect
Summary of the method: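 Steps: seed 2,000 HepG2 cells per well; incubate 5 hr at 37 C; pin-add compounds in DMSO; incubate 16 hr; add CellTiter-Fluor; after 1 hr at 37 C and 5% CO2, read fluorescence.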

[16] = biological target: Nuclear receptor subfamily 1 group I member 2 (Rattus norvegicus) (UniProt Q9R1A7); assay: Rat pregnane X receptor (rPXR) activation by small molecules, qHTS assay (AID 1346983); conditions: rPXR luciferase reporter cells, One-Glo luminescence, 24 h; max activation: hits give high values; also: nearly all actives have a fitted effect of over 20% in size
Summary of the method: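 Cell-based rPXR activation assay: rPXR cells, 2,000 per well, rested 5hr at 37 C, then exposed to compounds in DMSO for 24 hr at 37 C. Luciferase activity read by One-Glo luminescence after 30 min at room temperature.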
% is scaled to controls: 0 for no effect and ±100 for the full control effect.

Sequence of Thyrotropin-releasing hormone receptor (Homo sapiens) (P34981 whole entry, looked up): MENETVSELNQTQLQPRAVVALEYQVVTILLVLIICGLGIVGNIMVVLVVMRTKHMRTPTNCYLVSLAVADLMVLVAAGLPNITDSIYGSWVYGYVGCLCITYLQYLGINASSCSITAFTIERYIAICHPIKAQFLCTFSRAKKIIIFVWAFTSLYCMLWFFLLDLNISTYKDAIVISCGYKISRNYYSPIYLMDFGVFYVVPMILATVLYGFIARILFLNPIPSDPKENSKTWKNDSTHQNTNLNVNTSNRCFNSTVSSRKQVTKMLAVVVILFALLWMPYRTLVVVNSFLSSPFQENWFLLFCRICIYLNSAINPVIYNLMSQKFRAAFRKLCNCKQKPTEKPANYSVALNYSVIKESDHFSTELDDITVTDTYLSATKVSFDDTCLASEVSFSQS
Sequence of Nuclear receptor subfamily 1 group I member 2 (Homo sapiens) (O75469 whole entry, looked up): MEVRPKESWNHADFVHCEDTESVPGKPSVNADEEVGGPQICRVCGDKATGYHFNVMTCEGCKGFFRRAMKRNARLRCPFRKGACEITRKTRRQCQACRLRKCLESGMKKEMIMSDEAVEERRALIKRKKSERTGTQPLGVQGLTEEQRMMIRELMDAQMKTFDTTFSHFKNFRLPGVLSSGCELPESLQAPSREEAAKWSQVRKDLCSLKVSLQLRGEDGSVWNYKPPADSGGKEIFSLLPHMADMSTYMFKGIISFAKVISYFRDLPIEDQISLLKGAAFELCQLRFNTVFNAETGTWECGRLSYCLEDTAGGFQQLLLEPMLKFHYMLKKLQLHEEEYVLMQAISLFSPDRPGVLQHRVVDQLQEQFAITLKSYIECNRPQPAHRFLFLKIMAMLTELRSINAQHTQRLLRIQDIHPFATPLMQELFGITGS
Sequence of Cytochrome P450 2D6 (Homo sapiens) (P10635 whole entry, looked up): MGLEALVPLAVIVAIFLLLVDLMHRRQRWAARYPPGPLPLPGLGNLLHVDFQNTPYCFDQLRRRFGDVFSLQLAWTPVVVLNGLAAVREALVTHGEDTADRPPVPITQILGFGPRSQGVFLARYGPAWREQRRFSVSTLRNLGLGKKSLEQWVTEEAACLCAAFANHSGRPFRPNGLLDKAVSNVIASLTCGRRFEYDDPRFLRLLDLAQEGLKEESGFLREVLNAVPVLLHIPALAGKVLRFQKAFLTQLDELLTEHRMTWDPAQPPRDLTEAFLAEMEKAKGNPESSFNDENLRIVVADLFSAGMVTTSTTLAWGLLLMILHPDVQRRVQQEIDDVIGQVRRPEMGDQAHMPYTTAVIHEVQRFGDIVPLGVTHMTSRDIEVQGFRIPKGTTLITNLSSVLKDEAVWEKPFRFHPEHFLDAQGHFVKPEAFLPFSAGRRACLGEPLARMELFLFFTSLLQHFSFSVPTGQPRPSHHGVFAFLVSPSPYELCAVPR
Sequence of Cytochrome P450 2C19 (Homo sapiens) (P33261 whole entry, looked up): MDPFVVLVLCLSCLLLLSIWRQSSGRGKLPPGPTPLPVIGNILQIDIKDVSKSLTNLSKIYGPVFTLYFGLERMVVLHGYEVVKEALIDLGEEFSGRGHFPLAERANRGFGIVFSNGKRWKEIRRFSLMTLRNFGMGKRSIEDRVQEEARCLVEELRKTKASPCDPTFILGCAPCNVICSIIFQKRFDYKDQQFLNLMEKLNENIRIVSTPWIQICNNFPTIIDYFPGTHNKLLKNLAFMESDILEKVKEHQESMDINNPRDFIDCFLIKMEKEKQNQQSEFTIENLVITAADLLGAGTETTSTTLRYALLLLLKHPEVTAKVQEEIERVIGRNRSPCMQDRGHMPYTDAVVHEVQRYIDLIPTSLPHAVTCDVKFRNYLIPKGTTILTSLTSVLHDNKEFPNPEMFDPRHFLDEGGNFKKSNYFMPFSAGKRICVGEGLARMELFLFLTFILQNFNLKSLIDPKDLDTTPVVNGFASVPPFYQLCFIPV
Sequence of Cytochrome P450 2C9 (Homo sapiens) (P11712 whole entry, looked up): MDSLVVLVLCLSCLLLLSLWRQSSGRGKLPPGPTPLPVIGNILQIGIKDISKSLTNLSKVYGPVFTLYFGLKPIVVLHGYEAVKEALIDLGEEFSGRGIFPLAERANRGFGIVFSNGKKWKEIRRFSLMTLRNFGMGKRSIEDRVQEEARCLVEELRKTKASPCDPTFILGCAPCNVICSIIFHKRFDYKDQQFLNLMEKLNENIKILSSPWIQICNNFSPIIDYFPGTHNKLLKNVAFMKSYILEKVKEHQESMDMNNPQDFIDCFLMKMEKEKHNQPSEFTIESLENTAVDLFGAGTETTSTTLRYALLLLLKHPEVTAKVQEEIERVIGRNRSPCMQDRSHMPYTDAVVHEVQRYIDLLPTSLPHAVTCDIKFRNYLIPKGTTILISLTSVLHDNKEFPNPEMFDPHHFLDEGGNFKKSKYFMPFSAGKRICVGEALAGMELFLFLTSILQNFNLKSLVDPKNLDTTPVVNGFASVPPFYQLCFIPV
Sequence of Nuclear receptor subfamily 1 group I member 2 (Rattus norvegicus) (Q9R1A7 whole entry, looked up): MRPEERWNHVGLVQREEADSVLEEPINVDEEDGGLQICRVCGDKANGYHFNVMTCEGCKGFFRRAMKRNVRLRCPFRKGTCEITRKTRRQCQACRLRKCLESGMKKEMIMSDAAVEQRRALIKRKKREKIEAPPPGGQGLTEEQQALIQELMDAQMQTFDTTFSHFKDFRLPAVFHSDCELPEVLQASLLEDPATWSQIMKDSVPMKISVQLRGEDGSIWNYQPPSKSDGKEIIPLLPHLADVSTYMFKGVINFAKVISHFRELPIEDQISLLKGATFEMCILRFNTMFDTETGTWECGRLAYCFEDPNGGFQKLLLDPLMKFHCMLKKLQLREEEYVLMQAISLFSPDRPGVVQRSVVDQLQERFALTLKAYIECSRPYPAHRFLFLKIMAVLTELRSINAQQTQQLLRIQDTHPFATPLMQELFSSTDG

COC(=O)CC(C)CCC=C(C)C (stereo unspecified)
inactive: Potency [1] | Potency [2] | Potency [3] | Potency [4] | Potency [5] | Potency [6] | Potency [7] | Potency [8] | Potency [9] | Potency [10] | Potency [11] | Potency [12]

CCOC(=O)N1CCC(=C2c3ccc(Cl)cc3CCc3cccnc32)CC1
active: Potency [13] 43.3 µM and 26.6 µM | Potency [15] 54.5 µM
inactive: Potency [2] | Potency [3] | Potency [5] | Potency [6] | Potency [8] | Potency [14]

CN(C)CCOC(c1ccccc1)c1ccccc1 (tested in a mixture with another compound)
inactive: Potency [2] | Potency [3] | Potency [4] | Potency [5] | Potency [6] | Potency [8] | Potency [14]

CC(NCCC(c1ccccc1)c1ccccc1)c1ccccc1 (stereo unspecified)
inactive: Potency [4] | Potency [5] | Potency [6] | max activation [16] -19.7%
active: Potency [7] 26.6 µM | Potency [9] 6.68 µM | Potency [10] 0.219 µM | Potency [11] 4.36 µM | Potency [12] 15.5 µM

CCN(CC)c1ccc(N)cc1
active: Potency [1] 44.5 µM | Potency [7] 15.8 µM | Potency [13] 22.3 µM | Potency [15] 25 µM | Potency [10] 13 µM | Potency [11] 9.18 µM | Potency [12] 23.1 µM
inactive: Potency [5] | Potency [6] | Potency [8] | Potency [9]

O=C(Nc1ccc(Cl)c(Cl)c1)c1cc(Cl)cc(Cl)c1O
inactive: Potency [6] | Potency [8]
active: Potency [2] 19.5 µM | Potency [3] 6.92 µM | Potency [7] 4.86 µM | Potency [13] 7.7 µM | Potency [9] 10.9 µM | Potency [12] 11.2 µM

c1cc(OCC2CO2)cc(OCC2CO2)c1 (stereo unspecified)
inactive: Potency [2] | Potency [3] | Potency [5] | Potency [6] | Potency [14]
active: Potency [1] 60.6 µM | Potency [7] 60.6 µM | Potency [15] 60.6 µM | Potency [9] 21.5 µM | Potency [12] 39.6 µM

Brc1ccccc1-c1ccccc1
inactive: Potency [2] | Potency [3] | Potency [4] | Potency [5] | Potency [6] | Potency [7] | Potency [13] | Potency [14]
active: Potency [10] 75.4 µM

CCCCCCCCCCOCC(O)CN (stereo unspecified)
inactive: Potency [2] | Potency [4] | Potency [5] | Potency [6] | Potency [9] | max activation [16] -17.7%
active: Potency [1] 29.8 µM | Potency [7] 26.6 µM | Potency [8] 29.8 µM | Potency [13] 33.5 µM | Potency [10] 6.92 µM | Potency [11] 6.92 µM | Potency [12] 13.8 µM

CCCCCCCOC(=O)c1ccc(O)cc1
active: Potency [13] 61.2 µM and 61.1 µM | Potency [9] 61.1 µM | Potency [10] 71 µM | Potency [11] 7.1 µM and 20 µM | Potency [12] 35.6 µM and 39.9 µM
inactive: Potency [2] | Potency [3] | Potency [4] | Potency [7] | Potency [14] | Potency [15]

O=C(NO)c1ccccc1
active: Potency [9] 29.2 µM | Potency [10] 60.2 µM
inactive: Potency [3] | Potency [4] | Potency [5] | Potency [6] | Potency [7] | Potency [8] | Potency [14] | Potency [15]

Cc1ccc(-n2[nH]c(C)c(N=Nc3cccc(-c4cccc(C(=O)O)c4)c3O)c2=O)cc1C
inactive: Potency [2] | Potency [3] | Potency [4] | Potency [5] | Potency [6] | Potency [8] | Potency [9] | Potency [11]
